In all, about 5,500 compounds went through this assay and about 2,000 (36%) were called active. About 18% were inconclusive and are not listed. Cut-off read from the data, not from the text of the source: active = normalized growth mostly below about 0.91 (no sharp cut-off); inconclusive = no clear call, values can overlap the other calls; inactive = mostly above about 0.92. The list shows a part of the results.
Experiment: chemical genetic growth profiling, strain panel (AID 1159580);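 note: tested at 20 µM; growth read once vehicle control cultures reached saturation at 30 °C; 1 = growth at the plate median or of vehicle wells; lower values mean less growth of the strain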
Conditions: S. cerevisiae deletion strains, growth OD
[1] = locus YHR030C, strain SLT2, stronger effect = lower value
[2] = locus YHR079C, strain IRE1, stronger effect = lower value
[3] = locus YJL095W, strain BCK1, stronger effect = lower value
[4] = locus YJR066W, strain TOR1, stronger effect = lower value
[5] = locus YLR113W, strain HOG1, stronger effect = lower value
[6] = locus YNL183C, strain NPR1, stronger effect = lower value
[7] = locus YOR231W, strain MKK1, stronger effect = lower value
[8] = locus YPL256C, strain CLN2, stronger effect = lower value

Measured: normalized growth

CN(C)CC(=O)OC[C@@H](O)[C@@H](O)[C@H](O)[C@@H](O)C(=O)O
inactive: [1] 0.956 | [2] 0.944 | [3] 0.954 | [4] 0.924 | [5] 0.956 | [6] 0.896 | [7] 0.964 | [8] 0.969

O=C1c2ccccc2C(=O)c2c(O)c(O)cc(O)c21
active: locus YAL021C, strain ccr4, stronger effect = lower value 0.105 | locus YAL026C, strain drs2, stronger effect = lower value 0.209 | locus YAL030W, strain snc1, stronger effect = lower value 0.471 | locus YBL061C, strain skt5, stronger effect = lower value 0.403 | locus YBR009C, strain hhf1, stronger effect = lower value 0.415 | locus YBR023C, strain chs3, stronger effect = lower value 0.35 | locus YBR171W, strain sec66, stronger effect = lower value 0.541 | locus YBR231C, strain swc5, stronger effect = lower value 0.228 | locus YBR279W, strain paf1, stronger effect = lower value 0.478 | locus YCL011C, strain gbp2, stronger effect = lower value 0.436 | locus YCL016C, strain dcc1, stronger effect = lower value 0.492 | locus YCL061C, strain MRC1, stronger effect = lower value 0.503 | locus YCL069W, strain vba3, stronger effect = lower value 0.426 | locus YCR088W, strain abp1, stronger effect = lower value 0.548 | locus YDL005C, strain med2, stronger effect = lower value 0.114 | locus YDL040C, strain nat1, stronger effect = lower value 0.639 | locus YDR001C, strain nth1, stronger effect = lower value 0.583 | locus YDR069C, strain doa4, stronger effect = lower value 0.22 | locus YDR137W, strain rgp1, stronger effect = lower value 0.136 | locus YDR159W, strain sac3, stronger effect = lower value 0.475 | locus YDR195W, strain ref2 0.766 | locus YDR297W, strain sur2, stronger effect = lower value 0.47 | locus YDR334W, strain swr1, stronger effect = lower value 0.206 | locus YDR335W, strain msn5, stronger effect = lower value 0.386 | locus YDR392W, strain spt3, stronger effect = lower value 0.164 | locus YEL003W, strain gim4, stronger effect = lower value 0.392 | locus YEL037C, strain rad23, stronger effect = lower value 0.421 | locus YEL061C, strain CIN8 (second series), stronger effect = lower value 0.494 | locus YER015W, strain faa2, stronger effect = lower value 0.323 | locus YER016W, strain bim1, stronger effect = lower value 0.505 | locus YER111C, strain swi4, stronger effect = lower value 0.223 | locus YER155C, strain BEM2 (second series), stronger effect = lower value 0.248 | locus YFR010W, strain ubp6, stronger effect = lower value 0.412 | locus YGL167C, strain pmr1, stronger effect = lower value 0.212 | locus YGL173C, strain kem1, stronger effect = lower value 0.193 | locus YGL227W, strain vid30, stronger effect = lower value 0.627 | locus YGL240W, strain doc1, stronger effect = lower value 0.383 | locus YGL253W, strain hxk2, stronger effect = lower value 0.262 | locus YHR013C, strain ard1, stronger effect = lower value 0.293 | locus YHR027C, strain rpn1, stronger effect = lower value 0.268 | [1] 0.183 | [2] 0.202 | locus YHR142W, strain chs7, stronger effect = lower value 0.242 | locus YJL092W, strain hpr5, stronger effect = lower value 0.529 | locus YJL095W, strain BCK1 (second series), stronger effect = lower value 0.121 | [3] 0.192 | locus YJL115W, strain asf1, stronger effect = lower value 0.431 | locus YJL129C, strain trk1, stronger effect = lower value 0.396 | locus YJL154C, strain vps35, stronger effect = lower value 0.489 | locus YJL164C, strain tpk1, stronger effect = lower value 0.339 | locus YJL166W, strain qcr8, stronger effect = lower value 0.327 | locus YJL187C, strain SWE1, stronger effect = lower value 0.434 | [4] 0.174 | locus YKL160W, strain elf1, stronger effect = lower value 0.507 | locus YKR026C, strain gcn3, stronger effect = lower value 0.665 | locus YKR091W, strain srl3, stronger effect = lower value 0.648 | locus YLL001W, strain dnm1, stronger effect = lower value 0.39 | locus YLL026W, stronger effect = lower value 0.444 | locus YLL041C, strain sdh2, stronger effect = lower value 0.584 | locus YLR027C, strain aat2, stronger effect = lower value 0.435 | [5] 0.199 | locus YLR221C, strain rsa3, stronger effect = lower value 0.414 | locus YLR258W, strain gsy2, stronger effect = lower value 0.455 | locus YLR262C, strain YPT6 (second series), stronger effect = lower value 0.141 | locus YLR320W, strain mms22, stronger effect = lower value 0.266 | locus YLR342W, strain FKS1, stronger effect = lower value 0.443 | locus YLR357W, strain rsc2, stronger effect = lower value 0.534 | locus YLR370C, strain arc18, stronger effect = lower value 0.293 | locus YLR384C, strain iki3, stronger effect = lower value 0.401 | locus YML120C, strain ndi1, stronger effect = lower value 0.334 | locus YMR058W, strain fet3, stronger effect = lower value 0.33 | locus YMR125W, strain sto1, stronger effect = lower value 0.699 | locus YMR129W, stronger effect = lower value 0.557 | locus YMR205C, strain PFK2, stronger effect = lower value 0.356 | locus YMR231W, strain pep5, stronger effect = lower value 0.296 | locus YNL071W, strain lat1, stronger effect = lower value 0.306 | [6] 0.159 | locus YNL209W, strain ssb2, stronger effect = lower value 0.252 | locus YNL248C, strain rpa49, stronger effect = lower value 0.336 | locus YNL322C, strain KRE1 (second series), stronger effect = lower value 0.424 | locus YNR049C, strain mso1, stronger effect = lower value 0.489 | locus YOR001W, strain rrp6, stronger effect = lower value 0.446 | locus YOR070C, strain gyp1, stronger effect = lower value 0.439 | locus YOR080W, strain dia2, stronger effect = lower value 0.435 | locus YOR083W, strain WHI5, stronger effect = lower value 0.399 | locus YOR106W, strain vam3, stronger effect = lower value 0.193 | [7] 0.197 | locus YOR265W, strain rbl2, stronger effect = lower value 0.447 | locus YOR270C, strain vph1, stronger effect = lower value 0.165 | locus YOR290C, strain snf2, stronger effect = lower value 0.282 | locus YPL051W, strain arl3, stronger effect = lower value 0.168 | locus YPL078C, strain atp4, stronger effect = lower value 0.344 | locus YPL106C, strain sse1, stronger effect = lower value 0.491 | locus YPL240C, strain hsp82, stronger effect = lower value 0.497 | [8] 0.228

— PubChem BioAssay AID1159580 (chemical genetic matrix, 2015)
